Structures are written as SMILES. Unmarked numbers belong to inactive results. Results filed as inconclusive are left out. Active and inactive are the calls of the source. Unless noted, calls follow the shape of the dose curve; as a rule, active = well fitted curve in the direction sought with a large enough effect; inconclusive = small, poorly fitted or top-dose-only effect, or another doubt; inactive = no such curve, though single readings can be large; an effect the other way counts as inactive or inconclusive. Bounds are passed on as bounds.

For test [1], the target named is Lysosomal acid glucosylceramidase (Homo sapiens) (UniProt P04062). Kind of test: Glucocerebrosidase-p2 (AID 348; in the data active = potency below about 10 µM; also: potency is read from the fitted curve at half-maximal effect). The settings on record: purified GBA, blue fluorogenic substrate, 40 min. The method, boiled down: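 Normal human glucocerebrosidase (0.2 nM) with blue fluorogenic substrate (80 uM final) in citrate/phosphate pH 5.9 with 10mM sodium taurocholate, 0.01% tween-20; 40 min RT, NaOH/glycine stop; fluorescence Ex 365/Em 440; AC50 from a titration from 0.6 nM upwards.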
Lysosomal acid glucosylceramidase (Homo sapiens), sequence (P04062 whole entry, looked up): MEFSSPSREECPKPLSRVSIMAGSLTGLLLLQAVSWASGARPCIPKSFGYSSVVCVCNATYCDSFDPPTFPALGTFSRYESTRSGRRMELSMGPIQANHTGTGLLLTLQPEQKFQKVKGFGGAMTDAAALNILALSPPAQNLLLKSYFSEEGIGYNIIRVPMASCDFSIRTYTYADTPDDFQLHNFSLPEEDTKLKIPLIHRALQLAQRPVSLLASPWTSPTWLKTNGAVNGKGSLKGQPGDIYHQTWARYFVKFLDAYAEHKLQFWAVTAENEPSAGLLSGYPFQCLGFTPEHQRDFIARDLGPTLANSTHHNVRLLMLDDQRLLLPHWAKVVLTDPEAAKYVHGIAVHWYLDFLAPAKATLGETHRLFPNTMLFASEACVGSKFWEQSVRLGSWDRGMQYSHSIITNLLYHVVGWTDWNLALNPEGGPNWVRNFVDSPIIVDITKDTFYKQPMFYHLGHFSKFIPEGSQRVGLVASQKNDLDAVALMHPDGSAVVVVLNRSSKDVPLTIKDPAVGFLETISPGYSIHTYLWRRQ

Test [2] can be described thus: AP1 Signaling Pathway (AID 357; active = well fitted curve in either direction with a large enough effect, not every such curve was filed as active;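 also: ME-180 reporter cells stimulated with EGF at its EC50 level; % is scaled to controls: 0 for no effect and ±100 for the full control effect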). The settings on record: ME-180 AP-1-bla reporter, EGF-induced, beta-lactamase ratio, 5 h; at 7.69 µM (top of the series) unless noted. The gist of the method: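 Modulation of EGF-driven AP-1 transcription was assessed with a beta-lactamase reporter in ME-180 cells. Compound and EC50 EGF were co-incubated 5 hours at 37 °C before 2.5-hour CCF4 loading at room temperature and dual-emission reading.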

Test [3] deals with Cytochrome P450 1A2 (Homo sapiens) (UniProt P05177). Kind of test: p450-cyp1a2 (AID 410; calls by dose curve; also: potency is read from the fitted curve at half-maximal effect). Particulars: recombinant CYP1A2, luciferin-ME demethylation, luminescence; series mostly up to 57 µM. The gist of the method:
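20nM CYP1A2, 100uM Luciferin-ME (=Km), 100mM KPO4; cpd 10 min RT; +NADPH regen, 60 min RT; stop/detect 20 min; luminescence. Normalized to furafylline 57 uM = full inhibition.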

A short description of test [4]: NFAT Signaling Pathway (AID 444; active = well fitted curve in either direction with a large enough effect, not every such curve was filed as active;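 also: carbachol stimulus at about its EC50 of 1 µM final; % is scaled to controls: 0 for no effect and ±100 for the full control effect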). The settings on record: Jurkat NFAT-bla M1, carbachol, beta-lactamase ratio, 5 h; at 7.69 µM (top of the series) unless noted. The gist of the method: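 Jurkat cells with NFAT-driven β-lactamase reporter and co-expressed M1 receptor, stimulated with carbachol (final 1 uM, ~EC50), compound titration, 5 h at 37 °C. CCF4 loaded 1 h at RT; 460/530 nm ratio gave %activity and AC50.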

Test [5] in a line: Stat Signaling Pathway (AID 446; active = well fitted curve in either direction with a large enough effect, not every such curve was filed as active;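 also: ME-180 cervical cancer cells given 40 pM IL-6 alongside compound; SIE-controlled beta-lactamase reporter measured as 460/530 nm FRET emission ratio; % is scaled to controls: 0 for no effect and ±100 for the full control effect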). Particulars: ME-180 SIE beta-lactamase reporter, IL-6 stimulated, 5 h; at 7.69 µM (top of the series) unless noted. The gist of the method: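 Emission at 460 and 530 nm (excitation 405 nm) reports SIE-controlled beta-lactamase in ME-180 cells. Cells received compound with 40 pM IL-6 for 5 hrs at 37 C; data scaled between 300 pM IL-6 and 125 nM JAK-inhibitor controls.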

Test [6] concerns the target Glucocorticoid receptor (Homo sapiens) (UniProt P04150). The test can be described thus: GR-GFP Redistribution (AID 450;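 active = compounds whose dose series gives a full or clear partial fitted curve of increased nuclear translocation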; also: potency is read from the fitted curve at half-maximal effect). Particulars: U2OS GR-GFP nuclear translocation, laser cytometry, 2 h.
Test [7] shares this target. The test can be described thus: GR-EFC Redistribution (AID 451; calls by dose curve; also: potency is read from the fitted curve at half-maximal effect). Particulars: CHO-K1 GR-EFC translocation, beta-gal luminescence, 2 h. The gist of the method: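 CHO-K1 cells expressing nuclear EA and GR-ED fragments of b-gal; compounds titrated up to 46 uM final, 2 h at 37 C. GR nuclear translocation read as complemented b-gal luminescence after 1 h RT detection.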
Test [8] has as its target Mitogen-activated protein kinase 10 (Mus musculus) (UniProt Q61831). The test can be described thus: JNK3 AlphaScreen Assay (AID 530; active = well fitted curve in either direction with a large enough effect, not every such curve was filed as active;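 also: kinase came from lysate of stimulated human HepG2 cells; signal reports phosphorylation of biotinylated GST-cJun 1-79 at Ser73 with 10 µM ATP; % is scaled to controls: 0 for no effect and ±100 for the full control effect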). Particulars: JNK3 lysate, c-Jun phosphorylation; series mostly up to 57.1 µM. The method, boiled down: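 HepG2 lysate (IL-1b/TNFa pre-activated) + biotin-GST-cJun 1-79 + anti-pSer73 cJun; cpd titration, 15 min RT; ATP 10 uM start; Tris pH 7.6, MgCl2, DTT, vanadate; beads in EDTA buffer; AlphaScreen.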
(Alpha assays give light when donor and acceptor beads are brought close together.)

For test [9], the target named is 3',5'-cyclic-AMP phosphodiesterase 4B (Homo sapiens) (UniProt Q07343). The test can be described thus: qHTS Assay for Inhibitors of PDE-IV (AID 607; active = well fitted activation curve with a large enough effect in the main read-out, with a control signal flat, not every such curve was filed as active; also: % of control where 0% means no effect). Particulars: HEK293 ACTOne CNG channel cells, membrane potential fluorescence; series mostly up to 22.9 µM. The method, boiled down:
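The readout is membrane depolarisation from a cAMP-sensing CNG channel, detected with a potential dye at ex 535/em 590. Cells were HEK293-derived (endogenous PDE-IV) at 1000 cells/well, titrated up to 22.9 uM final.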
Background: In qHTS, concentration-response curves come from the screen itself.

The target in test [10] is Cytochrome P450 3A4 (Homo sapiens) (UniProt P08684). The test can be described thus: qHTS Assay for Activators of Cytochrome P450 3A4 (AID 885). Also: nearly all actives have a fitted effect of over 65% in size. Particulars: recombinant CYP3A4, Luciferin-PPXE luminescence, 60 min; series mostly up to 57.1 µM. The gist of the method: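 Activators are scored by enhanced luminescence from CYP3A4 conversion of luciferin-PPXE (25uM, equal to KM) to luciferin, after 60 min at RT with an NADPH-regenerating system.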
Cytochrome P450 3A4 (Homo sapiens), sequence (P08684 whole entry, looked up): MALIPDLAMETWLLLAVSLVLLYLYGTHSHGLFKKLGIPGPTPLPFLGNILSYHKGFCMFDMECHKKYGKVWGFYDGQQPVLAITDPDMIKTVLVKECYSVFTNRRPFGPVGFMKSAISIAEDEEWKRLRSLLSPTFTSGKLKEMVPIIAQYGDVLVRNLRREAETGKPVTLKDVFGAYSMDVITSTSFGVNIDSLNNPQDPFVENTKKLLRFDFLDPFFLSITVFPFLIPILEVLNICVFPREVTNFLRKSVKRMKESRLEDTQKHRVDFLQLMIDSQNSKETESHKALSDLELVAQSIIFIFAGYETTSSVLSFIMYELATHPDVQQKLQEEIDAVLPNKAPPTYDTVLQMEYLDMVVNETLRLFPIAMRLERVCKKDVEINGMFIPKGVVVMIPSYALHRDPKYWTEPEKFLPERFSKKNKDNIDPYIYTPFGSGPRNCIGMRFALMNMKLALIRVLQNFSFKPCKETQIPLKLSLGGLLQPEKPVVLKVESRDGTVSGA

The target in test [11] is Dual specificity protein kinase CLK4 (Homo sapiens) (UniProt Q9HAZ1). The test can be described thus: qHTS Assay for Inhibitors of CDC-like Kinase 4 (Kinase-Glo Assay) (AID 1770). Also: nearly all actives have a fitted effect of over 65% in size. Also: potency is read from the fitted curve at half-maximal effect. The settings on record: recombinant Clk4, Kinase-Glo ATP depletion luminescence; series mostly up to 66.7 µM. The gist of the method: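 Recombinant human Clk4 (25 nM) phosphorylated RS repeat peptide (100 uM) with 1 uM ATP in Tris pH 7.5/MgCl2/EGTA/DTT/Triton buffer for 4.5 h at room temperature. Residual ATP was quantified by Kinase-Glo luciferase luminescence.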
Dual specificity protein kinase CLK4 (Homo sapiens), sequence (Q9HAZ1 whole entry, looked up): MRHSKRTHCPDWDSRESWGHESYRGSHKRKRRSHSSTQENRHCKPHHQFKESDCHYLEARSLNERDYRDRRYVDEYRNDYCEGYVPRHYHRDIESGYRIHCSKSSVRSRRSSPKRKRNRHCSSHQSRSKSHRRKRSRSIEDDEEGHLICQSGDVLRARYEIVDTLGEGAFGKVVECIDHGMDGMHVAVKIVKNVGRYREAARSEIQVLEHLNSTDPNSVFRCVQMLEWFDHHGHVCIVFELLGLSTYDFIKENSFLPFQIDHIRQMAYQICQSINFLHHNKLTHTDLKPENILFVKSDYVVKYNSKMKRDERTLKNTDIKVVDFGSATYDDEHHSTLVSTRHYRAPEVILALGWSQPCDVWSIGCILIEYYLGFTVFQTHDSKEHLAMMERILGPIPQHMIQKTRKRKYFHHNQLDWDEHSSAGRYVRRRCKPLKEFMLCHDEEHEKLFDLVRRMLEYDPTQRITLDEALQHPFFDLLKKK

Test [12] shares this target. The test can be described thus: qHTS Assay for Inhibitors of CDC-like Kinase 4 (ADP-Glo Assay) (AID 1771). Also: nearly all actives have a fitted effect of over 70% in size. Also: potency is read from the fitted curve at half-maximal effect. The settings on record: recombinant CLK4, ADP-Glo luminescence; series mostly up to 80 µM. The gist of the method:
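25 nM Clk4, 100 uM RS peptide, 1 uM ATP (final); 2 mM MgCl2, 0.5 mM EGTA, 2.5 mM DTT, 0.01% Triton X-100; 1 hr RT. ADP-Glo readout: ATP depletion 45 min, conversion/luciferase 30 min, luminescence.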

For test [13], the target named is Ubiquitin carboxyl-terminal hydrolase 1 (Homo sapiens) (UniProt O94782). Kind of test: Inhibitors of USP1/UAF1: Pilot qHTS (AID 504865).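 Also: rhodamine fluorescence freed from ubiquitin-rhodamine substrate followed over time; top concentration of the series differs between compounds; % is scaled to controls: 0 for no effect and ±100 for the full control effect; nearly all actives have a fitted effect of over 35% in size.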 Particulars: purified USP1/UAF1, Ub-rhodamine cleavage fluorescence; series mostly up to 54.9 µM. The method, boiled down: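 USP1/UAF1 complex (1nM) preincubated with compound 15 min at room temperature, then Ub-Rho substrate (150nM final) added. Fluorescence read kinetically at 480/540 nm, 6 reads every 60 seconds. Buffer: 50mM HEPES pH 7.8, 0.5mM EDTA, 0.1 mg/ml BSA, 1mM TCEP, 0.01% Tween-20.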
Ubiquitin carboxyl-terminal hydrolase 1 (Homo sapiens), sequence (O94782 whole entry, looked up): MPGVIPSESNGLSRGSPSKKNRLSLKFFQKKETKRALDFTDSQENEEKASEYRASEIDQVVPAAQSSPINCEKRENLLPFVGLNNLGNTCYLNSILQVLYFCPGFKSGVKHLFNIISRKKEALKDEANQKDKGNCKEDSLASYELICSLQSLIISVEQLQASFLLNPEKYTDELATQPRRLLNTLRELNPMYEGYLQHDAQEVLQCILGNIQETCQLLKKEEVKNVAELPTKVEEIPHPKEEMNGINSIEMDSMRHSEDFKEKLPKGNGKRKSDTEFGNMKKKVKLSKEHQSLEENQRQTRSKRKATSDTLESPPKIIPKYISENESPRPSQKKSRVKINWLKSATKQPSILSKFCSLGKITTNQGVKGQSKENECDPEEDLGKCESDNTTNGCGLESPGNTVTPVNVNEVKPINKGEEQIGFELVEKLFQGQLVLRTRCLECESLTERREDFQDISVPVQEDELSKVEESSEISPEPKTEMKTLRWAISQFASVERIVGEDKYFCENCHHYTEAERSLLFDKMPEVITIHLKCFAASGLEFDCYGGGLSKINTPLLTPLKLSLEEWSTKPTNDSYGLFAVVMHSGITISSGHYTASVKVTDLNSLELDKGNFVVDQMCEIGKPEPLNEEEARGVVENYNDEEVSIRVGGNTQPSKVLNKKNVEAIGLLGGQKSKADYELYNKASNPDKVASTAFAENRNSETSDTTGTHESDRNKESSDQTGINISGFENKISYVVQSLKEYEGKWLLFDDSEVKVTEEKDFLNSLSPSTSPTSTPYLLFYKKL

A short description of test [14]: Primary qHTS for small molecule stabilizers of the endoplasmic reticulum resident proteome: Secreted ER Calcium Modulated Protein (SERCaMP) assay (AID 1508630). Also: % is scaled to controls: 0 for no effect and ±100 for the full control effect. Particulars: SH-SY5Y GLuc-SERCaMP (Gaussia luciferase released on ER calcium loss) secretion, thapsigargin, luminescence; series mostly up to 38.4 µM. The method, boiled down: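 The SH-SY5Y reporter protocol was run at 3 concentrations up to 38.3 uM (primary) or 11 concentrations (follow-up): 16 h compound, 100 nM thapsigargin for 4 h, then extracellular luciferase luminescence.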

Test [15] is described as follows: qHTS Assay for Identification of Small Molecule Agonists for Hypoxia Response Element Signaling Pathway (AID 914; active = well fitted activation curve with a large enough effect in the signal ratio, with a control signal flat, not every such curve was filed as active; the % refers to the signal ratio; also: potency is read from the fitted curve at half-maximal effect). The settings on record: ME-180 (cervical carcinoma) HRE-bla reporter, beta-lactamase ratio, CoCl2, 17 h; activation: stronger effect = higher value. The method, boiled down:
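Reporter activity (beta-lactamase, CCF4 460nm/530nm ratio) in HRE-bla ME-180 cells is recorded after 17 h compound exposure with EC50 CoCl2 at 37 degrees Celsius. AC50 values come from titration data.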

The target in test [16] is Cytochrome P450 2C9 (Homo sapiens) (UniProt P11712). The test can be described thus: qHTS Assay for Inhibitors and Substrates of Cytochrome P450 2C9 (AID 883). Also: potency is read from the fitted curve at half-maximal effect; nearly all actives have a fitted effect of over 60% in size. The settings on record: recombinant CYP2C9, luciferin-H luminescence, 60 min; series mostly up to 57.1 µM. The method, boiled down:
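Human CYP2C9 (10nM) with Luciferin-H at 100uM (its KM) in 25mM KPO4; compound preincubated 10 min at 37C, then NADPH regeneration for 60 min at 37C. Luciferin read by luminescence after detection reagent; normalized to 57uM sulphaphenazole as full inhibition.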

Test [17] deals with Cytochrome P450 2D6 (Homo sapiens) (UniProt P10635). Kind of test: qHTS Assay for Inhibitors and Substrates of Cytochrome P450 2D6 (AID 891). Also: potency is read from the fitted curve at half-maximal effect; nearly all actives have a fitted effect of over 60% in size. The settings on record: recombinant CYP2D6, luciferin-ME EGE luminescence; series mostly up to 57.1 µM. The method, boiled down:
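Luminescent read-out of luciferin formed by 5 nM human CYP2D6 demethylating 30 uM Luciferin-ME EGE (Km level) over 60 min at room temperature after NADPH regeneration addition. Data normalized to full inhibition by 1.43 uM quinidine.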

The target in test [18] is Cytochrome P450 2C19 (Homo sapiens) (UniProt P33261). The test can be described thus: qHTS Assay for Inhibitors and Substrates of Cytochrome P450 2C19 (AID 899). Also: potency is read from the fitted curve at half-maximal effect; nearly all actives have a fitted effect of over 60% in size. The settings on record: recombinant CYP2C19, luciferin-H EGE luminescence; series mostly up to 57.1 µM. The gist of the method:
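5 nM human CYP2C19 with 10uM Luciferin-H EGE (at KM) in 50mM KPO4, compound preincubated 10 min at 37C, then NADPH regeneration for 60 min at 37C. Luciferin read by luminescence after detection reagent; normalized to 57uM ketoconazole as full inhibition.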

Cytochrome P450 1A2 (Homo sapiens), sequence (P05177 whole entry, looked up): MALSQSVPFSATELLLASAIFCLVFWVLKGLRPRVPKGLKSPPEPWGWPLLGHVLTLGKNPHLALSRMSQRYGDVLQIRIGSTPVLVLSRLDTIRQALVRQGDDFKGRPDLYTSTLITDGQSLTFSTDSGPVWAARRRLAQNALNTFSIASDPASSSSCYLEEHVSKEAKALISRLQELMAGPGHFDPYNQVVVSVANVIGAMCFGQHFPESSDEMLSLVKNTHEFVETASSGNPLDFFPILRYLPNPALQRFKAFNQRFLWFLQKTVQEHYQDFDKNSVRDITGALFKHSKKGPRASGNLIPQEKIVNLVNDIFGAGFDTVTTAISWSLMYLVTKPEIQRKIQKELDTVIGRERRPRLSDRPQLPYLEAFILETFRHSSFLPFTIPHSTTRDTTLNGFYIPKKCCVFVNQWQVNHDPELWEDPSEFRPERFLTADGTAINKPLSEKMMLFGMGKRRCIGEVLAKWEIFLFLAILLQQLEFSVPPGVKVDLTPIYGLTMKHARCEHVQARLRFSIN
Glucocorticoid receptor (Homo sapiens), sequence (P04150 whole entry, looked up, the tested form may be a part): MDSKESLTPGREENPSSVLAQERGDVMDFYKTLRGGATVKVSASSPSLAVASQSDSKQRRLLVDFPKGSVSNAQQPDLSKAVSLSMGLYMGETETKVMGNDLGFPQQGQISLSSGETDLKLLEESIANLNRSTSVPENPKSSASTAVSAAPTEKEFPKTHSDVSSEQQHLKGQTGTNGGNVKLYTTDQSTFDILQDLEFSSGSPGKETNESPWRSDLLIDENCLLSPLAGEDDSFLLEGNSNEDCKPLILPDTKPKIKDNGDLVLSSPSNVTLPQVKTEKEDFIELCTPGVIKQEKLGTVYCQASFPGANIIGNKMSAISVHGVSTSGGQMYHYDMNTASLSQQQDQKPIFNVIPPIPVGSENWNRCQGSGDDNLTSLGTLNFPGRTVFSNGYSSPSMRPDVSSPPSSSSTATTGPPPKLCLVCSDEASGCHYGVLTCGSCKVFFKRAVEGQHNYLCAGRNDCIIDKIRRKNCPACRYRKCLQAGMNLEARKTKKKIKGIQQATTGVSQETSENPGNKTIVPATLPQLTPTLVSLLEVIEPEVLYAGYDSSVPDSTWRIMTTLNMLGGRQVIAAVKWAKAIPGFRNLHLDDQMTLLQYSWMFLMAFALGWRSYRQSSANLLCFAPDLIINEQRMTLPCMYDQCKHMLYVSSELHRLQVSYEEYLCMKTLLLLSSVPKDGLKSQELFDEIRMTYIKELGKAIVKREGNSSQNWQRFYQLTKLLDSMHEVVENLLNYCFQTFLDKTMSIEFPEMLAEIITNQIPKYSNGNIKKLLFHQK
Cytochrome P450 2C9 (Homo sapiens), sequence (P11712 whole entry, looked up): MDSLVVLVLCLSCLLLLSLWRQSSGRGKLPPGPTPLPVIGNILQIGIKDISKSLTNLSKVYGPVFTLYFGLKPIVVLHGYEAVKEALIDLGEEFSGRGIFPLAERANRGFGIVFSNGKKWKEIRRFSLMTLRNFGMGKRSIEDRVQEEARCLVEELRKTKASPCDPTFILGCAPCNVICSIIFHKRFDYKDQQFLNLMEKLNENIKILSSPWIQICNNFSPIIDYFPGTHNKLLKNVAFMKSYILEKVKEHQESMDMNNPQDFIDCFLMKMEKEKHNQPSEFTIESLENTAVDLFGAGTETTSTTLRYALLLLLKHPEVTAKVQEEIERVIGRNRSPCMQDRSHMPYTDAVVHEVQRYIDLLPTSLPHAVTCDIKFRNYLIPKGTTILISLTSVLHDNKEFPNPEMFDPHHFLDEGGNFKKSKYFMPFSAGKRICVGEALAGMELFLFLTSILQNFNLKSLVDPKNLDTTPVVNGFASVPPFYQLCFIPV
3',5'-cyclic-AMP phosphodiesterase 4B (Homo sapiens), sequence (Q07343 whole entry, looked up): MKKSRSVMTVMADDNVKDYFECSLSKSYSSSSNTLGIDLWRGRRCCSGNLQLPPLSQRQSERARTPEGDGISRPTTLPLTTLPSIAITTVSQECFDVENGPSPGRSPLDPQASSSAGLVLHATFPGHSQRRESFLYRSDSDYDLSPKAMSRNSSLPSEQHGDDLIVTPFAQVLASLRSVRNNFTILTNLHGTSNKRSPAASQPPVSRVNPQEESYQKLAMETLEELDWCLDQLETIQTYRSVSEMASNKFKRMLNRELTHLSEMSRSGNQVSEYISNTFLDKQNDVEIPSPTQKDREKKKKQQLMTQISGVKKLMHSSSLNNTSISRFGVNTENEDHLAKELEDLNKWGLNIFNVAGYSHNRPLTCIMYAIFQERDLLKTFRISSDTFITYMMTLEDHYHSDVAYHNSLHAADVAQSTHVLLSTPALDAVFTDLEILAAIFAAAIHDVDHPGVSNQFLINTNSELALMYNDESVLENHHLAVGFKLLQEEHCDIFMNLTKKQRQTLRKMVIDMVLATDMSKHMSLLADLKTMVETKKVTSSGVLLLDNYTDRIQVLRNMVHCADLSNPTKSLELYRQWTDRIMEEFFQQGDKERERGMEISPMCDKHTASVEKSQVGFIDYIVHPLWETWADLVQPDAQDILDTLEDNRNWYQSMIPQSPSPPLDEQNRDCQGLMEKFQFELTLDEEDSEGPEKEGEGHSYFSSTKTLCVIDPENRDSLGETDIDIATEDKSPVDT

With `Cc1cnc(CNc2ccnc(-c3cccc(C#N)c3)n2)cn1`, the Potency is greater than 11.4 µM in [1]; 1.26 µM (active) in [3]; greater than 46 µM in test [6]; greater than 46 µM in [7]; 22.4 µM (active) in test [11]; 15.8 µM (active) in test [12]. Further, the results for the activity change, negative = inhibition in test [2] and in test [4] were -12.1% and 16.3%, respectively. Further, in [5], the activity, negative = inhibition was 6.8%. Moreover, the Potency result in test [8], in [9], in [10] and in test [13] was “inactive” in each case. Also, in test [14], the result was inactive.
On to `CS(=O)(=O)Nc1cccc(-c2nc(-n3ccnc3)c3ccccc3n2)c1`, for which the Potency was greater than 11.4 µM in test [1]; greater than 46 µM in test [6]; greater than 46 µM in test [7]; 15.8 µM (active) in test [11]; 20 µM (active) in test [12]. The activity change, negative = inhibition in test [2] was -3.92%; in [4] it was 4.67%. For the same compound, the activity, negative = inhibition in test [5] was -7.2%. The Potency entry in test [8] and in [13] was “inactive” each time. The outcome in test [14] was inactive.
Regarding `O=c1c(-c2ccc(Cl)cc2)nc2cnc(Nc3ccccc3)nc2n1C[C@H]1CCCO1`, the Potency in [1] was greater than 11.4 µM; in test [3], 12.6 µM (active); in test [6], greater than 9.22 µM; in test [7], greater than 46 µM; in test [15], 0.126 µM (active). Besides, the activity change, negative = inhibition in test [2] was -8.65%; in [4] it was -7.53%. Besides, the Potency result in test [8], in test [11], in [12] and in [13] was “inactive” in each case. Further, the outcome in [14] was inactive.
As for `c1cncc(-c2nccc(NCc3cccs3)n2)c1`, the Potency in test [1] was greater than 11.4 µM; in test [3], 0.2 µM (active); in test [6] it was greater than 46 µM; in test [7] it was greater than 46 µM; in [16], 0.398 µM (active); in test [17] it was 0.631 µM (active). Besides, the Potency was 7.94 µM (active) in test [18], 14.1 µM (active) in test [11] and 10 µM (active) in test [12]. Moreover, the activity change, negative = inhibition is 4.03% in [2] and 13.5% in test [4]. In test [5], the activity, negative = inhibition was -3.1%. Moreover, the Potency entry in [8], in test [10] and in [13] was “inactive” in each case. In [14], the outcome was inactive.
For the compound `Cc1noc(C)c1-c1nccc(NCc2cccs2)n1`, the Potency in [1] was greater than 11.4 µM; in test [3] it was 0.501 µM (active); in [6] it was greater than 46 µM; in test [7], greater than 46 µM; in test [11], 22.4 µM (active); in test [12], 35.5 µM (active). Moreover, the activity change, negative = inhibition in test [2] is 3.65%; in test [4], -16.6%. For the same compound, the activity, negative = inhibition in [5] was 2.65%. Besides, the Potency entry in test [8] and in [10] was “inactive” in each case. For the same compound, in test [14], the result was inactive.

(Values after PubChem BioAssay (NCATS).)
